From the supplement of paper PMC10127200
Counter-ions that a name gives are not always drawn.

Tests used:
Assay in all cases: Euclidean distance of Cell Painting phenotypic profile (signed KS, 77 features) to DMSO centroid (dimensionless distance); 5 or 10 uM (library dependent); higher = stronger phenotypic change vs DMSO (phenoactivity)
Conditions in all cases: 48 h
786-O = system: 786-O
Summary of the method: (§1)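 Five cancer lines and a healthy fibroblast line received library compounds at 10 or 5 uM (library-dependent, 0.1% DMSO final) for 48 h. Stained cells were imaged confocally at 20X (9 fields/well). Harmony extracted 77 features, each scored as a signed Kolmogorov-Smirnov statistic against same-plate vehicle wells. Profiles were plate-position corrected, correlation-weighted and replicate-averaged at the top dose. Phenoactivity is the Euclidean distance from each profile to the median vehicle profile.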

A549 = system: A549
Summary of the method: as §1

FB = system: FB
Summary of the method: as §1

HEPG2 = system: HEPG2
Summary of the method: as §1

OVCAR4 = system: OVCAR4
Summary of the method: as §1

DU145 = system: DU145
Summary of the method: as §1

Compound | Euclidean distance (786-O) | Euclidean distance (A549) | Euclidean distance (FB) | Euclidean distance (HEPG2) | Euclidean distance (OVCAR4) | Euclidean distance (DU145)
O=c1n(CCCN2CCN(c3cccc(Cl)c3)CC2)nc2ccccn12 [Trazodone] | 0.477 | 1.03 | 0.908 | 0.599 | 1.37 | 
CCCNC(=O)Nc1ccc(Oc2ncnc3cc(OC)c(OC)cc23)cc1Cl | 0.633 | 0.789 | 2.36 |  | 1.05 | 0.916
Cc1cc(C)nc(NS(=O)(=O)c2ccc(N)cc2)n1 [Sulfamethazine] | 1.04 | 0.914 | 0.861 | 0.849 | 1.17 | 
CC(C)C[C@H](NC(=O)[C@@H](O)[C@H](N)Cc1ccccc1)C(=O)O [Bestatin] | 1.08 | 0.773 | 1.11 | 0.637 | 1.09 | 
CCc1ccc(Cc2ccc3c(c2)[C@]2(OC3)O[C@H](CO)[C@@H](O)[C@H](O)[C@H]2O)cc1 [Tofogliflozin(CSG 452)] | 1.15 | 1.03 | 0.713 | 0.386 | 1.56 | 
CCOC(=O)[N-]c1c[n+](N2CCOCC2)no1 [Molsidomine] | 0.969 | 1.06 | 0.842 | 0.73 | 1.63 | 
Nc1cccc(-c2cc3c(Oc4cccc(O)c4)ncnc3[nH]2)c1 | 1.73 | 3.48 | 2.71 |  | 3.29 | 1.62
C(=C\c1ccccc1)/CN1CCN(C(c2ccccc2)c2ccccc2)CC1 [Cinnarizine] | 0.758 | 1.16 | 1.01 | 0.713 | 1.63 | 
CC1(C)[C@@H](O[C@H]2O[C@H](C(=O)O)[C@@H](O)[C@H](O)[C@H]2O[C@@H]2O[C@H](C(=O)O)[C@@H](O)[C@H](O)[C@H]2O)CC[C@]2(C)[C@H]3C(=O)C=C4[C@@H]5C[C@@](C)(C(=O)O)CC[C@]5(C)CC[C@@]4(C)[C@]3(C)CC[C@@H]12 [Glycyrrhizin (Glycyrrhizic Acid)] | 1.52 | 0.67 | 1.38 | 0.607 | 1.47 | 
CCOC(=O)[C@H](CCc1ccccc1)N[C@H]1CCc2ccccc2N(CC(=O)O)C1=O [Benazepril] | 0.912 | 0.486 | 0.851 | 0.54 | 1.04 | 
CC(=O)[C@H]1CC[C@H]2[C@@H]3CCC4=CC(=O)CC[C@]4(C)[C@H]3CC[C@]12C [Progesterone] | 0.734 | 0.774 | 0.883 | 0.863 | 0.832 | 
O=C(O)c1cc(O)c2c(c1)[C@H]([C@H]1c3cc(C(=O)O)cc(O)c3C(=O)c3c(O[C@@H]4O[C@H](CO)[C@@H](O)[C@H](O)[C@H]4O)cccc31)c1cccc(O[C@@H]3O[C@H](CO)[C@@H](O)[C@H](O)[C@H]3O)c1C2=O [Sennoside A] | 0.91 | 0.674 | 1.07 | 0.438 | 1.12 | 
NS(=O)(=O)c1cc2c(cc1Cl)NC(C(Cl)Cl)NS2(=O)=O (stereo not given) [Trichlormethiazide] | 1.14 | 0.794 | 0.859 | 0.531 | 0.98 | 
C[C@]12C=CC(=O)N[C@@H]1CC[C@@H]1[C@@H]2CC[C@]2(C)[C@@H](C(=O)Nc3cc(C(F)(F)F)ccc3C(F)(F)F)CC[C@@H]12 [Dutasteride] | 1.17 | 1.7 | 1.03 | 0.422 | 1.01 | 
CC(C(=O)O)c1ccc(-c2ccccc2)c(F)c1 (stereo not given) [Flurbiprofen] | 0.962 | 0.696 | 1.21 | 0.393 | 1.27 | 
CCn1cc(C(=O)O)c(=O)c2cnc(N3CCNCC3)nc21 [Pipemidic acid] | 1.47 | 0.855 | 1.02 | 0.639 | 1.13 | 
Cc1cc2c(C(N)=O)cccc2n1-c1nc2c(c(NCc3ccccc3)n1)COCC2 | 6.05 | 2.9 | 7.18 | 4.68 | 3.98 | 
CCC(C)(Oc1ccc(C2(c3ccc(OC(C)(CC)C(=O)O)cc3)CCCCC2)cc1)C(=O)O (stereo not given) [Clinofibrate] | 1.38 | 0.971 | 0.938 | 0.433 | 1.33 | 
CN1[C@@H]2CC[C@H]1C[C@@H](OC(=O)c1c[nH]c3ccccc13)C2 [Tropisetron HCl] | 0.839 | 1.16 | 1.16 | 0.825 | 0.93 | 
O=C1c2ccccc2C(=O)C1c1ccccc1 [Phenindione] | 0.966 | 1.04 | 1.16 | 0.74 | 1.1 | 
CO[C@@]12[C@H](COC(N)=O)C3=C(C(=O)C(C)=C(N)C3=O)N1C[C@@H]1N[C@@H]12 [Mitomycin C] | 3.14 | 3.37 | 3.89 | 3.46 | 3.61 | 
COC(=O)C[C@](O)(CCCC(C)(C)O)C(=O)O[C@@H]1C(OC)=C[C@]23CCCN2CCc2cc4c(cc2[C@H]13)OCO4 [Homoharringtonine] | 3.57 | 3.34 | 4.13 | 3.18 | 3.7 | 

Compound | Euclidean distance (786-O) | Euclidean distance (A549) | Euclidean distance (FB) | Euclidean distance (HEPG2) | Euclidean distance (OVCAR4) | Euclidean distance (DU145)
CNC(=O)c1ccc(Nc2ncc(C(F)(F)F)c(NCc3nccnc3N(C)S(C)(=O)=O)n2)cc1 | 1.58 | 1.6 | 2.06 | 0.842 | 1.85 | 
Cc1c(C)c2c(c(C)c1O)CC[C@@](C)(CCC[C@H](C)CCC[C@H](C)CCCC(C)C)O2 [Vitamin E] | 0.972 | 1.04 | 0.892 | 0.644 | 1.43 | 
CN1CCN(C(c2ccccc2)c2ccccc2)CC1 [Cyclizine 2HCl] | 1.05 | 0.919 | 1.58 | 0.689 | 1.37 | 
C[C@]12C=CC(=O)C=C1CC[C@@H]1[C@@H]2C(=O)C[C@@]2(C)[C@H]1CC[C@]2(O)C(=O)CO [Prednisone] | 2.09 | 2.37 | 2.39 | 1.49 | 2.03 | 
CN1CCc2nc(C(=O)N[C@@H]3C[C@@H](C(=O)N(C)C)CC[C@@H]3NC(=O)C(=O)Nc3ccc(Cl)cn3)sc2C1 [Edoxaban] | 1.02 | 0.603 | 0.835 | 0.275 | 0.602 | 
COC(=O)OCOc1c2n(ccc1=O)N([C@@H]1c3ccccc3SCc3c1ccc(F)c3F)[C@@H]1COCCN1C2=O [Baloxavir marboxil] | 0.818 | 1.3 | 1.58 | 0.558 | 0.843 | 
Cc1ncc([N+](=O)[O-])n1CC(C)O (stereo not given) [Secnidazole] | 1.02 | 0.496 | 0.982 | 1.12 | 0.655 | 
CN(CCOc1ccc(NS(C)(=O)=O)cc1)CCc1ccc(NS(C)(=O)=O)cc1 [Dofetilide] | 0.968 | 1.19 | 1.24 | 0.609 | 1.02 | 
Nc1ccncc1N [3.4-Diaminopyridine] | 1.58 | 1.24 | 1.38 | 0.828 | 1.15 | 
CC1=C(C(=O)O)N2C(=O)[C@@H](NC(=O)[C@H](N)c3ccccc3)[C@H]2SC1 [Cephalexin] | 1.16 | 1.01 | 1.05 | 0.939 | 1.1 | 
C=C1CC[C@@H]2[C@](C)(CO)[C@H](O)CC[C@@]2(C)[C@@H]1C/C=C1/C(=O)OC[C@H]1O [Andrographolide] | 2.41 | 1.6 | 1.96 | 1.62 | 1.67 | 
CC(C)(C)c1ccc(C(=O)CCCN2CCC(OC(c3ccccc3)c3ccccc3)CC2)cc1 [Ebastine] | 1.64 | 1.24 | 1.83 | 0.905 | 1.22 | 
O=C(C1CCCCC1)N1CC(=O)N2CCc3ccccc3C2C1 (stereo not given) [Praziquantel] | 0.868 | 0.773 | 0.97 | 0.33 | 1.36 | 
O=c1c(-c2ccc(O)cc2)coc2c([C@@H]3O[C@H](CO)[C@@H](O)[C@H](O)[C@H]3O)c(O)ccc12 [Puerarin] | 0.929 | 0.728 | 0.661 | 0.584 | 1.35 | 
C=C(NC(=O)C(=C)NC(=O)c1csc(C2=N[C@@H]3c4csc(n4)[C@H]4NC(=O)c5csc(n5)[C@H]([C@](C)(O)[C@@H](C)O)NC(=O)[C@H]5CSC(=N5)/C(=C/C)NC(=O)[C@H]([C@@H](C)O)NC(=O)c5csc(n5)[C@]3(CC2)NC(=O)[C@H](C)NC(=O)C(=C)NC(=O)[C@H](C)NC(=O)[C@H]([C@@H](C)CC)N[C@@H]2C=Cc3c([C@H](C)O)cc(nc3[C@H]2O)C(=O)O[C@@H]4C)n1)C(N)=O [Thiostrepton] | 4.46 | 2.6 | 4.95 | 4.36 | 2.62 | 
CC(=O)c1cc2c(o1)C(=O)c1ccccc1C2=O [Napabucasin] | 2.96 | 3.97 | 3.91 | 3.62 | 5.51 | 
Nc1ccc(S(=O)(=O)Nc2ccccn2)cc1 [Sulfapyridine] | 0.73 | 1.12 | 0.894 | 0.884 | 1.27 | 
COc1ccc2[nH]c([S@@+]([O-])Cc3ncc(C)c(OC)c3C)nc2c1 [Esomeprazole sodium] | 0.925 | 0.792 | 0.681 | 1.32 | 0.926 | 
Cc1cccn2c(=O)c(-c3nnn[nH]3)cnc12 [Pemirolast potassium] | 1.31 | 0.747 | 0.893 | 0.682 | 1.05 | 
C[C@@H]1C[C@H]2[C@@H]3CCC4=CC(=O)C=C[C@]4(C)[C@@]3(F)[C@@H](O)C[C@]2(C)[C@H]1C(=O)CO [Desoximetasone] | 1.28 | 2.05 | 1.89 | 0.967 | 2.03 | 
S=C(N/N=C1/CCCc2cccnc21)N1CCN(c2ccccn2)CC1 | 3.03 | 3.6 | 3.2 | 2.23 | 1.11 | 
